# Assay results: PubChem BioAssay
# The source made the active and inactive calls.
# Assays:
# [1] = molecular target: Albumin (Bos taurus) (UniProt P02769); assay: compounds binding labelled BSA control protein – biochemical, small-molecule microarray, Alexa647 label, 635/667 nm fluorescence, artefact control for SMM control protein annotation, profiling panel (AID 1118); settings: BSA-A647 binding, fluorescence 635 nm, higher = more signal;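 further: score merges 667 nm emission intensity and signal-to-noise per printed compound spot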
# Chain of Albumin (Bos taurus) (P02769 whole entry, looked up): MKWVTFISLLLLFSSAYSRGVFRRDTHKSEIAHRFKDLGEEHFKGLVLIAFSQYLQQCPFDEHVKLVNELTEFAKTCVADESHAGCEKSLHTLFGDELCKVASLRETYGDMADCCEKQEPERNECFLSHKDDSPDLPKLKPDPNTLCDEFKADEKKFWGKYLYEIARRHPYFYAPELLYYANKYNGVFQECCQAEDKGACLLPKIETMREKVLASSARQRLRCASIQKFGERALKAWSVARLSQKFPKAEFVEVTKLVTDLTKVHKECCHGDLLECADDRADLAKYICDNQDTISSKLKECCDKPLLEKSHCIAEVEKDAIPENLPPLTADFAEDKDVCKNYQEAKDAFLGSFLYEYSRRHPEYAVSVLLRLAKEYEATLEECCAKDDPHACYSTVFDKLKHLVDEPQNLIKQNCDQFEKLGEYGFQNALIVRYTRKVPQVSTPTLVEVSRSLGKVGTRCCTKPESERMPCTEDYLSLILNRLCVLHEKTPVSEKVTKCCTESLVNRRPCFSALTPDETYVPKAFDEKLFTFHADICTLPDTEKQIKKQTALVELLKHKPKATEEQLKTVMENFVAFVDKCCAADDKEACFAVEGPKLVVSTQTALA
# [2] = probe aXIP binding to arrayed compounds – biochemical, NeuroSMM set, 635/667 nm fluorescence, primary screen (AID 1119); settings: small-molecule microarray, higher = more signal, called active from +8 up or from −8 down;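 further: probe is the protein aXip251-270 applied at 1 µg/mL to compound-printed slides; binding of probe to printed compounds measured as 667 nm fluorescence plus signal to noise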
# [3] = probe aNOTCH3 binding on compound microarray – biochemical, small-molecule microarray, 635/667 nm fluorescence, primary screen (AID 1120); settings: higher = more signal;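 further: probe is a biotin-tagged antibody raised against NOTCH3 rather than NOTCH3 protein; score merges spot fluorescence near 667 nm with spot signal to noise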
# [4] = probe aNOTCH2 binding on compound microarray – biochemical, small-molecule microarray, 635/667 nm fluorescence, primary screen (AID 1121); settings: higher = more signal;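 further: score merges feature fluorescence read at 667 nm with its signal to noise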
# [5] = molecular target: Carbonic anhydrase 2 (Homo sapiens) (UniProt P00918); assay: compounds binding carbonic anhydrase 2 – biochemical, small-molecule microarray, Alexa647-labelled CAII, profiling panel (AID 1122); settings: CAII-A647 binding fluorescence, higher = more signal
# [6] = COS7 lysate on small-molecule microarray, probe aHis, 635 nm (AID 1123); settings: COS7 cell lysate, fluorescence, higher = more signal;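 further: z-score combines 667nm fluorescence intensity with signal-to-noise per printed compound spot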
# [7] = probe aLAP1 signal on lysate-treated microarray – cell lysate, small-molecule microarray, COS7 lysate, primary screen (AID 1124); settings: probe aLAP1, fluorescence, higher = more signal;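 further: lysate comes from COS7 cells expressing LAP1 and is applied at 0.3 µg/mL; score merges spot fluorescence near 667 nm with signal-to-noise over triplicate slides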
# [8] = tested on: Sam68 (KHDRBS1); assay: compounds binding KHDRBS1 protein – biochemical, small-molecule microarray, 635 nm fluorescence, primary screen (AID 1125); settings: higher = more signal;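 further: score merges 667 nm channel intensity with signal to noise over triplicate slides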
# [9] = tested on: Chordin-like protein 2 (CHRDL2); assay: compounds binding chordin-like 2 – biochemical, small-molecule microarray, 635 nm fluorescence, primary screen (AID 1126); settings: fluorescence 635 nm, higher = more signal;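 further: printed compound slides probed with Chrdl2 protein at 4 µg/mL for 1 h at 4 C; score merges 667 nm emission intensity with signal to noise over three replicate slides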
# [10] = molecular target: Concanavalin-A (Canavalia ensiformis) (UniProt P02866); assay: compounds binding concanavalin A lectin – biochemical, small-molecule microarray, Alexa647 label, 635 nm, artefact control for SMM control protein annotation, primary screen (AID 1127); settings: ConA-A647 binding fluorescence, higher = more signal;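 further: z combines 667 nm emission intensity with signal-to-noise across three replicate slides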
# Chain of Concanavalin-A (Canavalia ensiformis) (P02866 whole entry, looked up): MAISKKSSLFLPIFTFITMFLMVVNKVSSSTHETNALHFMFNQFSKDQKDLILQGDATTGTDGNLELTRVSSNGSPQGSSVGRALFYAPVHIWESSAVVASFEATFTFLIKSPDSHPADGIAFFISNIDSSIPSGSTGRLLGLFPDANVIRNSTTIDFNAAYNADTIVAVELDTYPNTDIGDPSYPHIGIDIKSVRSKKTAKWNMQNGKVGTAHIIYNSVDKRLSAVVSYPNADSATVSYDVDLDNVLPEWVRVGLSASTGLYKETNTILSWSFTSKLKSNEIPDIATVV
# [11] = compounds binding Alexa647 anti-His antibody – biochemical, small-molecule microarray, 635 nm fluorescence, artefact control for SMM control protein annotation, primary screen (AID 1128); settings: higher = more signal;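 further: score merges feature fluorescence with signal-to-noise for each printed compound spot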
# [12] = tested on: Human papillomavirus type 1a E7 protein (residues 1-88); assay: HPV1a E7 small-molecule binders, primary screen, biochemical, small-molecule microarray, residues 1-88, 635 nm (AID 1129); settings: small-molecule microarray binding, fluorescence 635 nm; higher = more signal
# [13] = molecular target: Focal adhesion kinase 1 (Homo sapiens) (UniProt Q05397); assay: PTK2 protein binding on printed compound slides – biochemical, small-molecule microarray, 635/667 nm fluorescence, BSA, DTT, primary screen (AID 1130); settings: 635 nm fluorescence, higher = more signal;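 further: composite of spot emission at 667 nm and signal to noise over triplicate slides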
# Chain of Focal adhesion kinase 1 (Homo sapiens) (Q05397 whole entry, looked up): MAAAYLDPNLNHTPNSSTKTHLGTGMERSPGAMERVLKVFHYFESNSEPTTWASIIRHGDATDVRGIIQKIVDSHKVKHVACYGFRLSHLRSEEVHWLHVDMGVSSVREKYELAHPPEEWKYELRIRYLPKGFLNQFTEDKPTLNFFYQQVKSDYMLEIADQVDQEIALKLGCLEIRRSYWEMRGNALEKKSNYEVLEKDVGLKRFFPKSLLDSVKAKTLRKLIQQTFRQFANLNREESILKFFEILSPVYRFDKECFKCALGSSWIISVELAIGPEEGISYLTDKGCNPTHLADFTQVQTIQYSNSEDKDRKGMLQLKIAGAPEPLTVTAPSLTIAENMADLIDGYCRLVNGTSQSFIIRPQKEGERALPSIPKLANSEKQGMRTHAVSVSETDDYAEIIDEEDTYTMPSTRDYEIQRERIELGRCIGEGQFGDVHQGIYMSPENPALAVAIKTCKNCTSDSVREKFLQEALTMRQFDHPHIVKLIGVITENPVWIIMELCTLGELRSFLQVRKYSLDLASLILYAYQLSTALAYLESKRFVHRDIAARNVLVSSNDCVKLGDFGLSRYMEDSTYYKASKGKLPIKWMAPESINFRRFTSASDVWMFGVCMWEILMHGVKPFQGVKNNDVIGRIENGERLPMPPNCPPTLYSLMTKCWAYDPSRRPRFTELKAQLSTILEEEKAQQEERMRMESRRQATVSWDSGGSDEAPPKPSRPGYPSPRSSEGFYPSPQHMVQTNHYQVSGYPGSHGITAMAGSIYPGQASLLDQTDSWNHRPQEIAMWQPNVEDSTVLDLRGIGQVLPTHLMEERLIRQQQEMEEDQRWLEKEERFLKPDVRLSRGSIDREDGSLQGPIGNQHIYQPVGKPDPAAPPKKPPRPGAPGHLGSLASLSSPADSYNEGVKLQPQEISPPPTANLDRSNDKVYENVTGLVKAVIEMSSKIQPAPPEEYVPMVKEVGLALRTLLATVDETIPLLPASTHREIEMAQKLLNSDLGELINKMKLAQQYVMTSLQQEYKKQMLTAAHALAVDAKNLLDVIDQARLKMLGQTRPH
# [14] = tested on: Fibrinogen (Alexa647-labelled); assay: Alexa647-fibrinogen binding to printed small molecules – biochemical, small-molecule microarray, 635/667 nm fluorescence, artefact control for SMM control-protein annotation, profiling panel (AID 1131); settings: fibrinogen-A647 binding fluorescence, higher = more signal;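 further: z-score merges 667 nm fluorescence with per-spot signal-to-noise over triplicate slides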
# [15] = molecular target: Follistatin (Homo sapiens) (UniProt P19883); assay: FST protein binding to printed compounds – biochemical, small-molecule microarray, 635/667 nm fluorescence, primary screen (AID 1132); settings: 635 nm fluorescence, higher = more signal
# Chain of Follistatin (Homo sapiens) (P19883 whole entry, looked up): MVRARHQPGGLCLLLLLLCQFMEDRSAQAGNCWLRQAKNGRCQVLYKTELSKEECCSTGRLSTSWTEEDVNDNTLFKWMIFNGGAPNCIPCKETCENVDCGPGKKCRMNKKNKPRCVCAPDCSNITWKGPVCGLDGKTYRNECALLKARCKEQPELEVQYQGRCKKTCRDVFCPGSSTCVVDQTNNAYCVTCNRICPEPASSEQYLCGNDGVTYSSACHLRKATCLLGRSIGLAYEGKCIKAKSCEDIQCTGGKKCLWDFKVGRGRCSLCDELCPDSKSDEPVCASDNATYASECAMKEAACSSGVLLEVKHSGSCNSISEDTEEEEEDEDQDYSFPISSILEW
# [16] = molecular target: Fibroblast growth factor 2 (Homo sapiens) (UniProt P09038); assay: basic fibroblast growth factor binding to printed compounds – biochemical, small-molecule microarray, 635/667 nm fluorescence, primary screen (AID 1133); settings: FGF2, fluorescence 635/667, higher = more signal
# Chain of Fibroblast growth factor 2 (Homo sapiens) (P09038 whole entry, looked up): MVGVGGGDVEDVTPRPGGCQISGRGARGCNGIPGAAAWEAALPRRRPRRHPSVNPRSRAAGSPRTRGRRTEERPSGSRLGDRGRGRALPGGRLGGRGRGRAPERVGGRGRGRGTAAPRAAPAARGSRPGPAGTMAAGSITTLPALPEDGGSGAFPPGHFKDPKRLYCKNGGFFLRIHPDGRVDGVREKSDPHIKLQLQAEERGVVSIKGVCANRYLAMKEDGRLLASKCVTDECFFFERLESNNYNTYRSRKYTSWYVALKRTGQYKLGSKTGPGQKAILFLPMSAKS
# [17] = JC-1 mitochondrial potential readout, lung cancer cells – cell-based, A549, JC-1 fluorescence, basal, 24 h, 100 nL, profiling panel (AID 1138); settings: higher = more signal;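 further: A549 lung adenocarcinoma cells under basal conditions with no added stimulus; test concentration not given here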
# [18] = tested on: Lefty1; assay: Lefty1 protein binding to printed compounds – biochemical, small-molecule microarray, 635/667 nm fluorescence, primary screen (AID 1139); settings: fluorescence 635/667, higher = more signal
# [19] = tested on: wheat germ agglutinin (Triticum aestivum), Alexa647-labelled; assay: Alexa647-WGA lectin binding to printed small molecules – biochemical, small-molecule microarray, 635/667 nm fluorescence, artefact control for SMM control-protein annotation, profiling panel (AID 1140); settings: WGA-A647 binding, 635 nm fluorescence, higher = more signal;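 further: score merges 667 nm feature emission with signal to noise over triplicate slides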
# [20] = molecular target: Luciferin 4-monooxygenase (Photinus pyralis) (UniProt P08659); assay: inhibition of purified Photinus pyralis luciferase – biochemical, luminescence, purified enzyme, 2006 set, primary screen (AID 1141); settings: purified firefly luciferase, SteadyGlo luminescence, 30 min; higher = more signal, called active from +8 up or from −8 down;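 further: cell-free assay with purified firefly luciferase at 100 ng per well in PBS; test concentration not given here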
# Chain of Luciferin 4-monooxygenase (Photinus pyralis) (P08659 whole entry, looked up): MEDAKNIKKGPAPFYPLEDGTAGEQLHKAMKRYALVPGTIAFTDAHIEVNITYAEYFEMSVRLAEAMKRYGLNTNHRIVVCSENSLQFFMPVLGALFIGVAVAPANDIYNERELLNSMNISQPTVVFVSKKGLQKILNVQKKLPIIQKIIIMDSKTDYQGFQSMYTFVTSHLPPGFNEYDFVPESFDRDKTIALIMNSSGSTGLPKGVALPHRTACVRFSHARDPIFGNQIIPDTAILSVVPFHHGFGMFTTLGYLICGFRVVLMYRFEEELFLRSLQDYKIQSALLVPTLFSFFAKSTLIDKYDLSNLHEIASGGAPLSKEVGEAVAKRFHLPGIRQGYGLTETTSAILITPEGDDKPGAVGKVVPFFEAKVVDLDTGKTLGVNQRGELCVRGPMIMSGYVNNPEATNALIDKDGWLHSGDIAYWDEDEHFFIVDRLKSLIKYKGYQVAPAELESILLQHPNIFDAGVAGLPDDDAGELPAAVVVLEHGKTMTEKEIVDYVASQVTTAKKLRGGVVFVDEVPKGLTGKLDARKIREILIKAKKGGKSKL
SMILES,composite z-score [1],composite Z-score [2],composite z-score [3],composite z-score [4],composite z-score [5],composite z-score [6],composite z-score [7],composite z-score [8],composite z-score [9],composite z-score [10],composite z-score [11],composite z-score [12],composite z-score [13],composite z-score [14],composite z-score [15],composite z-score [16],z-score [17],composite z-score [18],composite z-score [19],z-score [20]
CCOC(=O)[C@H]1[C@@H]2C(=O)N3CCC[C@H]3[C@H](O[Si](C(C)C)(C(C)C)C(C)C)[C@H]2C=C2CCN(S(=O)(=O)c3ccc(C)cc3)C[C@H]21,0.603,0.156 (inactive),0.0208,-0.112,0.481,1.15,0.171,1.3,0.484,1.12,0.173,0.837,-0.268,0.938,0.727,0.143,1.8,0.672,0.255,-0.404 (inactive)
COc1ccc(NC(=O)O[C@H]2[C@H](OC(=O)Nc3ccccc3)[C@@H](OC(=O)Nc3ccccc3)[C@@H](OC)O[C@@H]2CO)cc1,0.137,-0.275 (inactive),-0.0003,-0.0878,0.761,2.8,0.624,1.29,0.402,1.13,1.77,1.21,0.634,0.825,1.34,1.72,-0.506,0.512,0.626,0.0551 (inactive)
C=CCC(OC(C)=O)[C@@H]1[C@@H](N(Cc2cccc3ccccc23)C(=O)c2cccc3ccccc23)c2cc(OCCCO)ccc2N1C(=O)c1ccc(-c2ccccc2)cc1 (stereo not given in full),-0.0704,-0.0014 (inactive),0.122,-0.143,0.115,0.888,-0.35,-0.159,0.25,-0.132,-0.123,-0.14,0.0614,0.643,0.693,0.497,-0.338,0.0548,0.0915,0.337 (inactive)
CN(C)C(=O)[C@@]1(Cc2ccccc2CN=[N+]=[N-])N=C(c2ccc(OCCCO)cc2)O[C@H]1c1ccccc1CN=[N+]=[N-],0.936,0.608 (inactive),0.602,0.202,0.703,2.79,0.15,0.873,-0.103,1.07,2.33,1.21,0.419,0.856,0.652,-0.025,1.43,-0.483,1.12,0.184 (inactive)
CC(C)C(=C=CC[C@H](O)c1ccc(OCCO)cc1)C[C@H](O)c1ccccn1,0.449,0.168 (inactive),-0.0044,-0.13,0.513,0.619,0.864,1.19,-0.237,-0.057,0.923,0.955,0.104,0.3,0.135,-0.139,1.51,0.334,0.0804,-2.27 (inactive)
OCC1CC(c2ccccc2)=NO1 (stereo not given),-0.558,-0.228 (inactive),-0.185,-0.124,-0.179,-0.53,-0.437,-0.424,0.843,-0.36,0.702,-0.0937,-0.219,-0.327,0.5,0.774,0.875,-0.0193,-0.239,-1.4 (inactive)
